Several values for one entry are separate records, joined by “and”; a condition that tells them apart may be missing. Identical values can stand only once. Inconclusive results are not listed. The source holds several records for some structures; these can differ, active in one and inactive in another. Activity calls are given as the source filed them. The calls were made as follows, unless noted: active = hit-call score of the fitted dose curve at least 0.9, where 1 is the maximum; inactive = score below 0.9.
Columns and labels:
[1] = target: Nuclear respiratory factor 1 (Homo sapiens) (UniProt Q16656); assay: ATG_NRF1_CIS: Attagene CIS-FACTORIAL HepG2 Assay for human Nuclear Respiratory Factor 1 (NRF1) Orphan Gene (AID 2282987); conditions: HepG2 NRF1 cis-element reporter, Attagene multiplex; actives raise or lower the signal
How it was run: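 Transcriptional reporter readout, one component of a 52-endpoint multiplexed HepG2 panel. Exposure 24 h; mRNA detected via RT-PCR and fluorescent capillary electrophoresis; fitting in both directions against DMSO.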

[2] = ATG_NFI_CIS: Attagene CIS-FACTORIAL HepG2 Assay for human Nuclear Factor I (NFI) (AID 2282989); conditions: HepG2 cis-regulatory reporter, NFI response element transcription; actives raise or lower the signal
How it was run: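 Reporter transcripts were measured by RT-PCR with fluorescent primer extension and capillary electrophoresis 24 h post-treatment. HepG2 cells carried transiently transfected cis-regulated reporter constructs reporting endogenous factor activity; gain or loss fitted against DMSO baseline.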

[3] = target: Myc proto-oncogene protein (Homo sapiens) (UniProt P01106); assay: ATG_Myc_CIS: Attagene CIS-FACTORIAL HepG2 Assay for human Myelocytomatosis (Myc) Proto-Oncogene Transcription Factor (AID 2282990); conditions: HepG2, Attagene cis-reporter transcription factor activity; actives raise or lower the signal
How it was run: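 Fluorescence intensity of reporter-specific cDNA fragments, separated by capillary electrophoresis, gives the signal. Transfected HepG2 cells carrying cis-promoter reporter constructs are incubated with compound for 24 h; DMSO serves as baseline.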

[4] = ATG_NF_kB_CIS: Attagene CIS-FACTORIAL HepG2 Assay for human Nuclear Factor Kappa B (NF-kB) (AID 2282991); conditions: HepG2 Attagene cis-factorial NF-kB reporter mRNA; actives raise or lower the signal
How it was run: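 HepG2, transient multi-reporter transfection, cis promoter elements (endogenous TFs). 24 h exposure. Total RNA → RT → PCR → 6-FAM label → HpaI → CE. Gain/loss vs DMSO.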

[5] = ATG_NRF2_ARE_CIS: Attagene CIS-FACTORIAL HepG2 Assay for human Nuclear Factor Erythroid 2 Related Factor 2 (NFR2) response to Antioxidant Response Elements (ARE) (AID 2282992); conditions: HepG2 Attagene ARE/NRF2 reporter, transcription factor activity; actives raise or lower the signal;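 as to AC50: reporter mRNA level measured by RT-PCR and capillary electrophoresis fluorescence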
How it was run: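 HepG2 cells transiently transfected with multiplexed cis-regulated reporter transcription units measure endogenous transcription factor activity. Reporter mRNA at 24 h is quantified by RT-PCR, fluorescent labelling and capillary electrophoresis, with bidirectional fitting relative to DMSO.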

[6] = ATG_Oct_MLP_CIS: Attagene CIS-FACTORIAL HepG2 Assay for human Octamer-Binding Transcription Factor (Oct) (AID 2282993); conditions: HepG2 Attagene cis-factorial Oct reporter, mRNA; actives raise or lower the signal
How it was run: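 Readout is reporter transcript level from RT-PCR with fluorescent primer extension and capillary electrophoresis, fitted in both directions against DMSO. Transfected HepG2 reporter units report endogenous factor activity after 24 h dosing.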

[7] = target: Cellular tumor antigen p53 (Homo sapiens) (UniProt P04637); assay: ATG_p53_CIS: Attagene CIS-FACTORIAL HepG2 Assay for human p53 Transcription Factor (AID 2282994); conditions: HepG2 p53 cis-element reporter, Attagene mRNA; actives raise or lower the signal
How it was run: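 HepG2 cells transiently transfected with multiplexed cis-regulated reporter transcription units read endogenous TF activity. After 24 h compound exposure, reporter mRNA was quantified by RT-PCR, fluorescent labelling, HpaI digestion and capillary electrophoresis; bidirectional fits versus DMSO baseline.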

[8] = BSK_3C_TissueFactor: BioMAP Diversity Plus: 3C Assay for Tissue Factor Biomarker Activity (AID 2282997); conditions: BioMAP 3C HUVEC, tissue factor biomarker readout; actives raise or lower the signal
How it was run: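 Values derive from bidirectional curve fitting against DMSO of Tissue Factor ELISA signals, taken 24 h after dosing primary human umbilical vein endothelial cells.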

[9] = BSK_3C_uPAR: BioMAP Diversity Plus: 3C Assay for Urokinase-type plasminogen activator receptor (uPAR) Biomarker Activity (AID 2282998); conditions: BioMAP 3C HUVEC, uPAR biomarker ELISA; actives raise or lower the signal
How it was run: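 Cell-surface uPAR on HUVEC (3C system) read by ELISA at 24 h post-treatment, with DMSO as baseline and fitting in both directions. Parallel cultures stained with SRB to flag overt cytotoxicity.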

[10] = BSK_3C_VCAM1: BioMAP Diversity Plus: 3C Assay for Vascular cell adhesion molecule 1 (VCAM1) Biomarker Activity (AID 2282999); conditions: BioMAP 3C HUVEC, VCAM1 ELISA, cytokine-stimulated; actives raise or lower the signal
How it was run: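 Human umbilical vein endothelial cells (3C system), biomarker read by ELISA 24 h after dosing; bidirectional fit against DMSO baseline. Cytotoxicity tracked by SRB total-protein staining in parallel cultures at biomarker time.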

[11] = BSK_4H_Eotaxin3: BioMAP Diversity Plus: 4H Assay for Eotaxin 3 Biomarker Activity (AID 2283000); conditions: primary human endothelial cells (HUVEC); actives raise or lower the signal
How it was run: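 Endothelial primary cells (human umbilical vein) exposed to compound for 24 h. ELISA detection of Eotaxin-3.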

[12] = target: human Peroxisome Proliferator-activated Receptor alpha (PPARa), PPARA (gene 5465) (UniProt Q07869); assay: ATG_PPARa_TRANS: Attagene TRANS-FACTORIAL HepG2 Assay for human Peroxisome Proliferator-activated Receptor alpha (PPARa) (AID 2283001; active = hit-call score of the fitted dose curve at least 0.9, where 1 is the maximum;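 as to AC50: potency for gain of reporter signal over DMSO so agonist or activator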)
How it was run: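 Measures transcriptional activity of an exogenous chimeric PPARa-Gal4 protein in transiently transfected HepG2 cells after 24 h dosing. Reporter mRNA quantified via RT-PCR and capillary electrophoresis; DMSO served as negative control.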

[13] = target: human Peroxisome Proliferator-activated Receptor delta (PPARd), PPARD (gene 5467) (UniProt Q03181); assay: ATG_PPARd_TRANS: Attagene TRANS-FACTORIAL HepG2 Assay for human Peroxisome Proliferator-activated Receptor delta (PPARd) (AID 2283002; active = hit-call score of the fitted dose curve at least 0.9, where 1 is the maximum)
How it was run: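 Fluorescence from capillary electrophoresis of labelled RT-PCR reporter fragments gives the signal; DMSO sets baseline. Cells: HepG2 transiently carrying GAL4-UAS reporter units plus chimeric nuclear receptor-Gal4 proteins, exposed to chemicals for 24 h.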

[14] = read-out: Intercellular Adhesion Molecule 1 (ICAM1), ICAM1 (gene 3383); assay: BSK_3C_ICAM1: BioMAP Diversity Plus: 3C Assay for Intercellular Adhesion Molecule 1 (ICAM1) Biomarker Activity (AID 2283003); conditions: primary human endothelial cells (HUVEC); actives raise or lower the signal
How it was run: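 Human vascular endothelial primary cells, 3C conditions, 24 h treatment. ICAM-1 by ELISA.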

[15] = target: human Retinoic Acid Receptor beta (RARb), RARB (gene 5915) (UniProt P10826); assay: ATG_RARb_TRANS: Attagene TRANS-FACTORIAL HepG2 Assay for human Retinoic Acid Receptor beta (AID 2283004; active = hit-call score of the fitted dose curve at least 0.9, where 1 is the maximum)
How it was run: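 HepG2, transient MRTU transfection, NR–Gal4 chimera, 24 h treatment; RT-PCR plus CE fluorescence detection of reporter mRNA; gain of signal vs DMSO.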

[16] = BSK_3C_Proliferation: Cell Proliferation Assessment in the BioMAP Diversity Plus: 3C Assay (AID 2283006); conditions: primary human endothelial cells (HUVEC);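 as to AC50: potency may reflect either rise or fall in cell number versus DMSO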
How it was run: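 Proliferation of human vascular endothelial primary cells after 48 h dosing, quantified as SRB-stained protein at 560 nm relative to DMSO.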

[17] = target: Peroxisome proliferator-activated receptor gamma (Homo sapiens) (UniProt P37231); assay: ATG_PPARg_TRANS: Attagene TRANS-FACTORIAL HepG2 Assay for human Peroxisome Proliferator-activated Receptor-gamma (PPARg) (AID 2283007; active = hit-call score of the fitted dose curve at least 0.9, where 1 is the maximum)
How it was run: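 Multiplexed reporter transcription units in HepG2, 24 h dosing, reporter transcripts quantified by fluorescent RT-PCR and capillary electrophoresis. Increase over DMSO scored.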

[18] = target: Nuclear receptor subfamily 1 group I member 2 (Homo sapiens) (UniProt O75469); assay: ATG_PXR_TRANS: Attagene TRANS-FACTORIAL HepG2 Assay for human Pregnane X Receptor (PXR) (AID 2283008; active = hit-call score of the fitted dose curve at least 0.9, where 1 is the maximum)
How it was run: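 HepG2 cells transiently transfected with multiple reporter units, here a PXR-GAL4 chimera driving a GAL4-UAS reporter; 24 h compound exposure. Reporter mRNA measured by RT-PCR, FAM labelling and capillary electrophoresis; gain of signal fitted against DMSO baseline.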

[19] = target: human Retinoic Acid Receptor gamma (RARg), RARG (gene 5916) (UniProt P13631); assay: ATG_RARg_TRANS: Attagene TRANS-FACTORIAL HepG2 Assay for human Retinoic Acid Receptor gamma (RARg) (AID 2283009; active = hit-call score of the fitted dose curve at least 0.9, where 1 is the maximum)
How it was run: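 HepG2, RARg-GAL4 TRANS system, 24 h exposure; reporter mRNA by RT-PCR + CE fluorescence; increase over DMSO.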

[20] = target: Retinoic acid receptor alpha (Homo sapiens) (UniProt P10276); assay: ATG_RARa_TRANS: Attagene TRANS-FACTORIAL HepG2 Assay for human Retinoic Acid Receptor alpha (RARa) (AID 2283005; active = hit-call score of the fitted dose curve at least 0.9, where 1 is the maximum)
How it was run: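 HepG2 transiently transfected with multiplex GAL4-UAS reporter units including a human RARa–GAL4 chimera; 24 h compound exposure. Reporter mRNA quantified by RT-PCR, 6-FAM labeling and capillary electrophoresis; gain of signal versus DMSO.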

Measured: AC50

Chain of Peroxisome proliferator-activated receptor gamma (Homo sapiens) (P37231 whole entry, looked up): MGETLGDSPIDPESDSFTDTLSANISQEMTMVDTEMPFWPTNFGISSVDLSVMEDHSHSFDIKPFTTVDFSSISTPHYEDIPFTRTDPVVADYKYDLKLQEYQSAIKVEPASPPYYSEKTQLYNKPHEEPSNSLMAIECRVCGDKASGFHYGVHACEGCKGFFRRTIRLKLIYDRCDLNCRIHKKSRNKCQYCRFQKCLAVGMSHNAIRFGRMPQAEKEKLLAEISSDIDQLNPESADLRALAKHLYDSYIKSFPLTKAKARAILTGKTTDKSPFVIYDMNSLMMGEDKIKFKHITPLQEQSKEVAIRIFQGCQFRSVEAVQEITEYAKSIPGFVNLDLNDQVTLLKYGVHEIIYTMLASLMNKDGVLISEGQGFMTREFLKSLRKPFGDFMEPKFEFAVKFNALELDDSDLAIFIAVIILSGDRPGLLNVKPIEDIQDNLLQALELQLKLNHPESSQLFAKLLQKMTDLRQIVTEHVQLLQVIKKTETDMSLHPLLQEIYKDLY
Chain of Myc proto-oncogene protein (Homo sapiens) (P01106 whole entry, looked up, the tested form may be a part): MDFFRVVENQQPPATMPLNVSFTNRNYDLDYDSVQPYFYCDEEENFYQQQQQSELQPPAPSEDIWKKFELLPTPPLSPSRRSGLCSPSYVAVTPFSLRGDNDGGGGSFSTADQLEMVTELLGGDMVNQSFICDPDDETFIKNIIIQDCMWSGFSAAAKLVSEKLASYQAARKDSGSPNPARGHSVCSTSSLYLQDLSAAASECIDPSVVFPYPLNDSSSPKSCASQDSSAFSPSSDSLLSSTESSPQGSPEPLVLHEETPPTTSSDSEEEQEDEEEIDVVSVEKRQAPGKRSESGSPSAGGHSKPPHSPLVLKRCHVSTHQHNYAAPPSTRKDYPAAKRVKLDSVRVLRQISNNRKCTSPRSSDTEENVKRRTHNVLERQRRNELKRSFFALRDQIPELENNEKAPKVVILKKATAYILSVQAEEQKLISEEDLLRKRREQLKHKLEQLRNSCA
Chain of human Retinoic Acid Receptor gamma (RARg), RARG (gene 5916) (P13631 whole entry, looked up, the tested form may be a part): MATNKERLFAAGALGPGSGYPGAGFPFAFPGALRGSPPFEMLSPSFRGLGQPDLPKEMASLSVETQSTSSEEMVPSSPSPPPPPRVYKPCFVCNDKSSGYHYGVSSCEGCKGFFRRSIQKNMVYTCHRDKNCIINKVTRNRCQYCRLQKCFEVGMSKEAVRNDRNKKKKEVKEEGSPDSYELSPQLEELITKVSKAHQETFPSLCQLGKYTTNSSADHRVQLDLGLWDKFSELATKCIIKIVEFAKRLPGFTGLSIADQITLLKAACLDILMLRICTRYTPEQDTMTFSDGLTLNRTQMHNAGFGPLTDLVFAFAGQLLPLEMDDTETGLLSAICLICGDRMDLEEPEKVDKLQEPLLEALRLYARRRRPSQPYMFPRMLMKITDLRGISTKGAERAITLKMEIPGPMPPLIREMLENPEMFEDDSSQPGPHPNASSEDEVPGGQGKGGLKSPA
Chain of Nuclear receptor subfamily 1 group I member 2 (Homo sapiens) (O75469 whole entry, looked up, the tested form may be a part): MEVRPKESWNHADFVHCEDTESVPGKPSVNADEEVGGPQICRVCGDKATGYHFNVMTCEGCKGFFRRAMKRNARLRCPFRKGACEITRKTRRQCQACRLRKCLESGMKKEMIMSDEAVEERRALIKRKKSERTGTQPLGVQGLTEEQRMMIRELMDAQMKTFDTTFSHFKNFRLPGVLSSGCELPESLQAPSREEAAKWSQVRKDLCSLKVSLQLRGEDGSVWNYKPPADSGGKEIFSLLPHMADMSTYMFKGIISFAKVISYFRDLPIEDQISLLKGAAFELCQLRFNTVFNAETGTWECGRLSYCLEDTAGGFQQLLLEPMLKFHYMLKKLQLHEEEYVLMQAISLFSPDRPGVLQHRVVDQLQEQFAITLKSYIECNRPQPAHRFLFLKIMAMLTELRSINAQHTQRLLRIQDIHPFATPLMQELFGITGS
Chain of Cellular tumor antigen p53 (Homo sapiens) (P04637 whole entry, looked up): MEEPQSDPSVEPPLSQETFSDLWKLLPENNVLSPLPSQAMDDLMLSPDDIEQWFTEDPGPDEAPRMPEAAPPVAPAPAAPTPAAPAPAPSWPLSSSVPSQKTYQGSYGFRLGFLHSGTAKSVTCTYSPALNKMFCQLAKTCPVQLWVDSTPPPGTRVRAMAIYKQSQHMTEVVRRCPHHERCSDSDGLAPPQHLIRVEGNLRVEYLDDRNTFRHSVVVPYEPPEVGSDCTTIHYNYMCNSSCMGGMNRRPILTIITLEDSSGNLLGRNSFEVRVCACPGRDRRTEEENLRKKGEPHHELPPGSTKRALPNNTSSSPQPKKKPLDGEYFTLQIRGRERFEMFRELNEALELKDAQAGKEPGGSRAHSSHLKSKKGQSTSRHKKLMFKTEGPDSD
Chain of Nuclear respiratory factor 1 (Homo sapiens) (Q16656 whole entry, looked up): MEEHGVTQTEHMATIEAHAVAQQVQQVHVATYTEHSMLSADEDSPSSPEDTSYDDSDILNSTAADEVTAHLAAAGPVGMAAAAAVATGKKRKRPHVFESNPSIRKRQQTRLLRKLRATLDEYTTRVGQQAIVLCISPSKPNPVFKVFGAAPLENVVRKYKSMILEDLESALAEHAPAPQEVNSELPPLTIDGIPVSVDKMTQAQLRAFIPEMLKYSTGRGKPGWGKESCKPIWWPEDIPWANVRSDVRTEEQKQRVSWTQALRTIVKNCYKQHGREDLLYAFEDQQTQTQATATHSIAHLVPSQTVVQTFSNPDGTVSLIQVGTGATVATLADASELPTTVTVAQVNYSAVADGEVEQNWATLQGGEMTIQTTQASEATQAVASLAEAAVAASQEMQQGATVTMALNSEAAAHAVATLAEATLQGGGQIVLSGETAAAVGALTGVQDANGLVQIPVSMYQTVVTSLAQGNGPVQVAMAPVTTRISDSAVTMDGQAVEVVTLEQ
Chain of Retinoic acid receptor alpha (Homo sapiens) (P10276 whole entry, looked up, the tested form may be a part): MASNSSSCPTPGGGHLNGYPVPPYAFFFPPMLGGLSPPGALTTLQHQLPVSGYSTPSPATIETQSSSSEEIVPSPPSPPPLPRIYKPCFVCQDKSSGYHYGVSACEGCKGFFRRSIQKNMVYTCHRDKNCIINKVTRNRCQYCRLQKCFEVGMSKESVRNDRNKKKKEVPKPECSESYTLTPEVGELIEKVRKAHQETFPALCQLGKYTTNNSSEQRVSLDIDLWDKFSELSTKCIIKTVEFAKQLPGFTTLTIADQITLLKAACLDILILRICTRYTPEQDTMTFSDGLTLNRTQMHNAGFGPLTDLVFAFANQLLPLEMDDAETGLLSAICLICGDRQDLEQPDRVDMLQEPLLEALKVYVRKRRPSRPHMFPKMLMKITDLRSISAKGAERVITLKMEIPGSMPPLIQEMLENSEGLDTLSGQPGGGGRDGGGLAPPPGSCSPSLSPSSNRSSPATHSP
Chain of human Peroxisome Proliferator-activated Receptor alpha (PPARa), PPARA (gene 5465) (Q07869 whole entry, looked up, the tested form may be a part): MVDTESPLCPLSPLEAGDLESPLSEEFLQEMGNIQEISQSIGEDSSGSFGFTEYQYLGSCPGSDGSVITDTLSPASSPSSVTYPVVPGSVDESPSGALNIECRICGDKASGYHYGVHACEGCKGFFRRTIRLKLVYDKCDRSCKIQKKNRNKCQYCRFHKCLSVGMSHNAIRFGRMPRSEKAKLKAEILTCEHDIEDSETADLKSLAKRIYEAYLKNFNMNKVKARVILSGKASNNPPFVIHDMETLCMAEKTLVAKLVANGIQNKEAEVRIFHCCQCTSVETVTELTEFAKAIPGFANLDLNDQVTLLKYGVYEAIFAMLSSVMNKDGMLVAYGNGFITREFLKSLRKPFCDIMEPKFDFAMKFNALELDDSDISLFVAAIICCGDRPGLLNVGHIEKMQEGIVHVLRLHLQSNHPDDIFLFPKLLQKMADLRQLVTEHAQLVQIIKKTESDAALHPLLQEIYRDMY
Chain of human Peroxisome Proliferator-activated Receptor delta (PPARd), PPARD (gene 5467) (Q03181 whole entry, looked up, the tested form may be a part): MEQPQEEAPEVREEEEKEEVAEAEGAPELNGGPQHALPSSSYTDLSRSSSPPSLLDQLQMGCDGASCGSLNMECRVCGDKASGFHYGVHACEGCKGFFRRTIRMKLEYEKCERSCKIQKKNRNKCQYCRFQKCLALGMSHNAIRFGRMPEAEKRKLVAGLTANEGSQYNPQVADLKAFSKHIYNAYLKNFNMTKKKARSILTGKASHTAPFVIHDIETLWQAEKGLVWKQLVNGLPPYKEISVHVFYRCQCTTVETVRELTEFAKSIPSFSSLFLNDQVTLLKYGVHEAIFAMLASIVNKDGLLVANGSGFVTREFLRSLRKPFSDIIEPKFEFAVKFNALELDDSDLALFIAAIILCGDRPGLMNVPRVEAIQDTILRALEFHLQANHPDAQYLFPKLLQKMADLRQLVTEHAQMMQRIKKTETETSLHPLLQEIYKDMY
Chain of human Retinoic Acid Receptor beta (RARb), RARB (gene 5915) (P10826 whole entry, looked up, the tested form may be a part): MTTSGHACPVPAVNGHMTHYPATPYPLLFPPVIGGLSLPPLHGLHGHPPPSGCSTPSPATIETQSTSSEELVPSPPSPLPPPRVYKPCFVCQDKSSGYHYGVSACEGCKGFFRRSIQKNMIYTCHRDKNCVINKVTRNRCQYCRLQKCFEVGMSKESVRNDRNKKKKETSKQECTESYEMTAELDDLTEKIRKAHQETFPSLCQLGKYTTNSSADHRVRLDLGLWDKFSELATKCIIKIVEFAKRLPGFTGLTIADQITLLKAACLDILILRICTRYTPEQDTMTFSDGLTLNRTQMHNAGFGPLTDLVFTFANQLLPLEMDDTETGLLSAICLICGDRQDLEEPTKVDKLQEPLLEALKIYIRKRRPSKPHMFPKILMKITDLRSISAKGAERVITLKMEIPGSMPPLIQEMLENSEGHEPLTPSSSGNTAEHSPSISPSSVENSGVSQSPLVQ

Nc1cccc2c(N)cccc12
active: [5] 46.6 µM
inactive: [1] | [2] | [3] | [4] | [6] | [7] | [8] | [9] | [10] | [11] | [12] | [13] | [14] | [15] | [16] | [17] | [18] | [19]

CC(=O)NC1(c2cccc(F)c2)CCN(CC[C@@]2(c3ccc(Cl)c(Cl)c3)CN(c3ccccc3)C(=O)CO2)CC1
inactive: [8] | [12] | [13] | [15] | [19]
active: [1] 57.5 µM | [2] 41.7 µM | [3] 61.5 µM | [4] 55 µM | [5] 9.13 µM | [6] 37.3 µM | [7] 18.4 µM | [9] 20.4 µM | [10] 24.2 µM | [11] 27.1 µM | [16] 20.8 µM | [17] 49.1 µM | [18] 8.59 µM

NCC(F)(F)C(F)(F)C(F)(F)C(F)(F)C(F)(F)C(F)(F)C(F)(F)F
inactive: [1] | [2] | [3] | [4] | [5] | [6] | [7] | [8] | [9] | [10] | [11] | [12] | [13] | [14] | [20] | [16] | [17] | [18] | [19]

COc1ccc([N+](=O)[O-])cc1N
inactive: [1] | [2] | [3] | [4] | [5] | [6] | [7] | [8] | [9] | [10] | [11] | [12] | [14] | [15] | [16]

CCCCOCCO
inactive: [1] | [2] | [3] | [4] | [5] | [6] | [7] | [8] | [9] | [10] | [11] | [12] | [14] | [16] | [17]

O=[N+]([O-])c1ccc(O)cc1
inactive: [1] | [2] | [3] | [4] | [5] | [6] | [7] | [8] | [9] | [10] | [11] | [12] | [13] | [14] | [16] | [17]

O=C(O)Cc1cc(I)c(Oc2cc(I)c(O)c(I)c2)c(I)c1
active: [2] 47.9 µM and 17.2 µM | [3] 48.6 µM and 16.8 µM | [4] 105 µM and 46.1 µM | [5] 17 µM and 16.9 µM | [6] 34.8 µM and 33.3 µM | [8] 24.3 µM | [12] 67 µM | [16] 21.3 µM | [17] 481 nM and 460 nM | [18] 13 µM
inactive: [1] | [7] | [9] | [10] | [11] | [12] | [13] | [14] | [20] | [18] | [19]

COCC(C)O (stereo unspecified)
inactive: [1] | [2] | [3] | [4] | [5] | [6] | [7] | [8] | [9] | [10] | [11] | [12] | [14] | [16]

CCC(=C(c1ccc(O)cc1)c1ccc(OCCN(C)C)cc1)c1ccccc1
inactive: [1] | [2] | [3] | [4] | [5] | [6] | [12] | [13] | [15] | [20] | [17] | [19]
active: [3] 13.1 µM | [5] 5.93 µM and 1.95 µM and 1.77 µM | [6] 7.1 µM and 11.1 µM | [8] 11 µM | [9] 7.66 µM | [10] 11.9 µM | [11] 7.42 µM | [12] 11.8 µM | [14] 12.6 µM | [16] 5.85 µM | [17] 10.9 µM and 9.84 µM and 11.1 µM | [18] 3.28 µM [middle of 4 runs]

CCCCCCCCOC(=O)CCCCCCCCC(=O)OCCCCCCCC
inactive: [1] | [2] | [3] | [4] | [5] | [6] | [7] | [8] | [9] | [10] | [11] | [12] | [13] | [14] | [16] | [17]

O=C1OC2(c3ccccc31)c1cc(Br)c(O)c(Br)c1Oc1c2cc(Br)c(O)c1Br
active: [6] 66.2 µM | [17] 51.8 µM | [18] 8.91 µM
inactive: [1] | [2] | [3] | [4] | [5] | [6] | [12] | [13] | [20] | [17] | [18] | [19]

From PubChem BioAssay (EPA / NIEHS)
